# Out of some 5,500 compounds screened, about 2,000 (36%) were called active. About 18% were inconclusive and are not listed. This is one part of the list. Unmarked numbers belong to inactive results. No stated cut-off is given here; in the data, active means normalized growth mostly below about 0.91 (no sharp cut-off); inconclusive means no clear call, values can overlap the other calls; inactive means mostly above about 0.92.
# Assay: chemical genetic growth profiling, strain panel (AID 1159580);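 further: tested at 20 µM; growth read once vehicle control cultures reached saturation at 30 °C; 1 = growth at the plate median or of vehicle wells; lower values mean less growth of the strain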
# Settings: S. cerevisiae deletion strains, growth OD
structure (smiles),measurement,setting,value
C=C(C)/C=C1/C=CC(=O)C(C)=C1,normalized growth,"locus YBR021W, strain FUR4, hits give low values",0.466 (active)
same,normalized growth,"locus YBR229C, strain ROT2, hits give low values",0.99
same,normalized growth,"locus YCL029C, strain bik1, hits give low values",0.611 (active)
same,normalized growth,"locus YDL035C, strain GPR1, hits give low values",0.185 (active)
same,normalized growth,"locus YDL074C, strain BRE1, hits give low values",0.26 (active)
same,normalized growth,"locus YDL101C, strain DUN1, hits give low values",0.803 (active)
same,normalized growth,"locus YDL185W, strain tfp1, hits give low values",0.06 (active)
same,normalized growth,"locus YDL192W, strain arf1, hits give low values",0.0749 (active)
same,normalized growth,"locus YDR101C, strain arx1, hits give low values",0.613 (active)
same,normalized growth,"locus YDR162C, strain NBP2, hits give low values",0.208 (active)
same,normalized growth,"locus YDR318W, strain mcm21, hits give low values",0.0733 (active)
same,normalized growth,"locus YDR388W, hits give low values",0.544 (active)
same,normalized growth,"locus YDR502C, strain sam2, hits give low values",0.0764 (active)
same,normalized growth,"locus YEL061C, strain CIN8, hits give low values",0.288 (active)
same,normalized growth,"locus YER110C, hits give low values",0.472 (active)
same,normalized growth,"locus YER155C, strain BEM2, hits give low values",0.27 (active)
same,normalized growth,"locus YER167W, strain BCK2, hits give low values",0.151 (active)
same,normalized growth,"locus YGL078C, strain dbp3, hits give low values",0.0621 (active)
same,normalized growth,"locus YGL086W, strain mad1, hits give low values",0.0823 (active)
same,normalized growth,"locus YGL248W, strain PDE1, hits give low values",0.152 (active)
same,normalized growth,"locus YGR078C, strain PAC10, hits give low values",0.097 (active)
same,normalized growth,"locus YGR135W, strain pre9, hits give low values",0.129 (active)
same,normalized growth,"locus YGR252W, strain gcn5, hits give low values",0.264 (active)
same,normalized growth,"locus YHR079C, strain IRE1 (second series), hits give low values",0.687 (active)
same,normalized growth,"locus YHR094C, strain hxt1, hits give low values",0.088 (active)
same,normalized growth,"locus YHR129C, strain ARP1, hits give low values",0.107 (active)
same,normalized growth,"locus YHR200W, strain rpn10, hits give low values",0.27 (active)
same,normalized growth,"locus YIL066C, strain RNR3, hits give low values",0.458 (active)
same,normalized growth,"locus YIL073C, strain SPO22, hits give low values",0.179 (active)
same,normalized growth,"locus YIL125W, strain kgd1, hits give low values",0.0607 (active)
same,normalized growth,"locus YIR030C, strain dcg1, hits give low values",0.42 (active)
same,normalized growth,"locus YJL095W, strain BCK1, hits give low values",0.375 (active)
same,normalized growth,"locus YJL134W, strain LCB3, hits give low values",0.183 (active)
same,normalized growth,"locus YJL168C, strain set2, hits give low values",0.203 (active)
same,normalized growth,"locus YJL187C, strain SWE1 (second series), hits give low values",0.636 (active)
same,normalized growth,"locus YKL068W, hits give low values",0.0579 (active)
same,normalized growth,"locus YKL085W, strain MDH1 (second series), hits give low values",0.0777 (active)
same,normalized growth,"locus YKL085W, strain MDH1, hits give low values",0.0777 (active)
same,normalized growth,"locus YKL190W, strain CNB1, hits give low values",0.198 (active)
same,normalized growth,"locus YKR001C, strain vps1, hits give low values",0.0676 (active)
same,normalized growth,"locus YLR039C, strain RIC1, hits give low values",0.166 (active)
same,normalized growth,"locus YLR058C, strain SHM2, hits give low values",0.755 (active)
same,normalized growth,"locus YLR102C, strain apc9, hits give low values",0.0756 (active)
same,normalized growth,"locus YLR262C, strain YPT6, hits give low values",0.152 (active)
same,normalized growth,"locus YLR268W, strain sec22, hits give low values",0.076 (active)
same,normalized growth,"locus YLR330W, strain CHS5, hits give low values",0.0909 (active)
same,normalized growth,"locus YLR371W, strain rom2, hits give low values",0.0908 (active)
same,normalized growth,"locus YLR418C, strain cdc73, hits give low values",0.116 (active)
same,normalized growth,"locus YML016C, strain PPZ1, hits give low values",0.228 (active)
same,normalized growth,"locus YML032C, strain rad52, hits give low values",0.7 (active)
same,normalized growth,"locus YML124C, strain tub3, hits give low values",0.174 (active)
same,normalized growth,"locus YMR078C, strain ctf18, hits give low values",0.0861 (active)
same,normalized growth,"locus YMR223W, strain ubp8, hits give low values",0.108 (active)
same,normalized growth,"locus YMR307W, strain GAS1, hits give low values",0.147 (active)
same,normalized growth,"locus YNL067W, strain RPL9B, hits give low values",0.0907 (active)
same,normalized growth,"locus YNL128W, strain TEP1, hits give low values",0.229 (active)
same,normalized growth,"locus YNL233W, strain BNI4, hits give low values",0.188 (active)
same,normalized growth,"locus YNL250W, strain rad50, hits give low values",0.0988 (active)
same,normalized growth,"locus YNL271C, strain bni1, hits give low values",0.0645 (active)
same,normalized growth,"locus YNL298W, strain CLA4, hits give low values",0.06 (active)
same,normalized growth,"locus YNL307C, strain MCK1, hits give low values",0.0748 (active)
same,normalized growth,"locus YNR052C, strain pop2, hits give low values",0.748 (active)
same,normalized growth,"locus YOL006C, strain TOP1, hits give low values",0.202 (active)
same,normalized growth,"locus YOL012C, strain htz1",0.247
same,normalized growth,"locus YOL147C, strain pex11, hits give low values",0.464 (active)
same,normalized growth,"locus YOR061W, strain CKA2, hits give low values",0.449 (active)
same,normalized growth,"locus YOR069W, strain VPS5, hits give low values",0.0688 (active)
same,normalized growth,"locus YOR136W, strain idh2, hits give low values",0.106 (active)
same,normalized growth,"locus YOR144C, strain elg1, hits give low values",0.646 (active)
same,normalized growth,"locus YOR184W, strain ser1, hits give low values",0.0806 (active)
same,normalized growth,"locus YOR316C, strain cot1, hits give low values",0.0831 (active)
same,normalized growth,"locus YPL055C, strain LGE1, hits give low values",0.103 (active)
same,normalized growth,"locus YPR119W, strain clb2, hits give low values",0.0703 (active)
same,normalized growth,"locus YPR141C, strain kar3, hits give low values",0.0832 (active)
same,normalized growth,"locus YPR163C, strain tif3, hits give low values",0.0853 (active)
same,normalized growth,"locus YPR167C, strain met16, hits give low values",0.0692 (active)
same,normalized growth,"strain wtn01, hits give low values",0.0763 (active)

# Reference: PubChem BioAssay AID1159580 (chemical genetic matrix, 2015)
